Mtb FBA inh – inhibits M. tuberculosis FBA enzyme. inhibition, % at 1 µM. purified M. tuberculosis FBA, fluorescence read-out. AID 588726. 2.3% of 360,000 active. P9WQA3
Target sequence (P9WQA3 whole entry, looked up): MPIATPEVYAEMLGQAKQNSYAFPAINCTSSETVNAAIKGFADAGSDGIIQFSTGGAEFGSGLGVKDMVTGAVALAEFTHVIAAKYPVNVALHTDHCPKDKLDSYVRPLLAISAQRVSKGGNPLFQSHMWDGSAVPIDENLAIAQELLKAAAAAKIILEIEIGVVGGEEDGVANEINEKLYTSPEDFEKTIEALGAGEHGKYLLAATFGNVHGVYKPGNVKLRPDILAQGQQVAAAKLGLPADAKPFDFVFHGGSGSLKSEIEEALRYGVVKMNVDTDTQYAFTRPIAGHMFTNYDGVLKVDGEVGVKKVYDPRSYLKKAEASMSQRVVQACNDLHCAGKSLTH
Mtb BioA inh – inhibitors of Mycobacterium tuberculosis BioA enzyme; purified M. tuberculosis BioA enzyme, plate reader; inhibition, % at 9.99 µM; 0.096% of 360,000 active; in the data active = inhibition above about 40%
Vc quorum ag – quorum light induction in luxS cqsA deficient V. cholerae | V. cholerae BH1578 lux reporter, luminescence, 6 h | activation, % at 18.7 µM | 0.16% of 350,000 active; in the data active = activation mostly above about 9.7%, no sharp cut-off
GDH-TPI counter-1 – counter-screen for M. tuberculosis FBA inhibitors: GDH-TPI coupled enzymes; 1.2% of 360,000 active; AID 588335; inhibition, % at 4.8 µM; GDH-TPI coupled enzyme counterscreen, NADH absorbance; in the data active = inhibition above about 30%
Mtb FBA inh conf – confirmation of M. tuberculosis fructose-bisphosphate aldolase inhibitors | shares compounds with Mtb FBA inh | purified M. tuberculosis FBA, fluorescence read-out | inhibition, % at 1 µM | 78% of 5,600 active
GDH-TPI counter-2 – GDH-TPI inhibition counter-screen for FBA inhibitors | shares compounds with Mtb FBA inh | GDH-TPI coupled enzyme counterscreen, fluorescence | 81% of 5,600 active | inhibition, % at 1 µM; in the data active = inhibition above about 10%
GDH-TPI DR – inhibits GDH-TPI coupling enzymes in dose response; shares compounds with Mtb FBA inh; GDH-TPI coupled enzyme assay, fluorescence, artifact counterscreen; IC50, µM; 79% of 170 active; call rule not given here
Of the large screens only hits and unclear results are named; the others gave an inactive call (follow-up assays come after a bar, where shown); ! = not active in a repeat. This is a sample that favours compounds with a hit; in the whole collection about 3% have one here. Cut-off read from the data, not from the text of the source, unless noted: active = inhibition above about 27%; inactive = the rest.

Cc1cc(C)n2nc(N)c(N=Nc3cccc(Cl)c3)c2n1	none (no result: Mtb BioA inh)
CCCC(=O)Nc1ccc2oc(-c3cncc(Br)c3)nc2c1	Mtb FBA inh 40.3 | Mtb FBA inh conf 172.0 | GDH-TPI counter-2 132.3
C[C@@H]1CN([C@@H](C)CO)C(=O)c2cc(-c3cccnc3)cnc2O[C@H]1CN(C)C(=O)C1CCCCC1	none (no result: Mtb FBA inh, Vc quorum ag, GDH-TPI counter-1)
O=c1cc(/C=C/c2c(F)cccc2Cl)[nH]c2ccccc12	Mtb FBA inh 45 | Mtb FBA inh conf 53 | GDH-TPI counter-2 33
O=C1CSC(=S)N1N=Cc1c(F)cccc1Cl	none
COc1c2ccc(C(=O)NCc3cc(C(F)(F)F)cc(C(F)(F)F)c3)cc2nn1C	Mtb FBA inh 45.6 | Mtb FBA inh conf 97.0 | GDH-TPI counter-2 73.3
COC(=O)C1=CN(CC2CCCO2)C=C(C(=O)OC)C1c1cc(OC)c(OC)c(OC)c1 (stereo unspecified)	Mtb FBA inh 52.3 | Mtb FBA inh conf inactive | GDH-TPI counter-2 inactive
C/C=C/c1cnc2c(c1)C(=O)N([C@H](C)CO)C[C@H](C)[C@@H](CN(C)S(=O)(=O)c1ccc(F)cc1)O2	none (no result: Mtb FBA inh, Vc quorum ag, GDH-TPI counter-1)
CC(=O)Nc1ccc(C2Nc3ccccc3C(=O)N2C2CCCCC2)cc1 (stereo unspecified)	Mtb FBA inh 61 | Mtb FBA inh conf inactive | GDH-TPI counter-2 inactive
Cc1noc(C)c1NC(=O)Nc1ccc2c(c1)CC(=O)N([C@@H](C)CO)C[C@H](C)[C@H](CN(C)C(=O)Nc1c(C)noc1C)O2	none (no result: Mtb FBA inh, Vc quorum ag, GDH-TPI counter-1)
CCOc1c2ccc(C(=O)N[C@H](C)C3CCCCC3)cc2nn1CC	Mtb FBA inh 64 | Mtb FBA inh conf 53 | GDH-TPI counter-2 45
CCOC(=O)CNC(=O)N(C)[C@H]1C[C@H]2c3[nH]c4ccccc4c3CCN2C(=O)[C@H]1[C@H](C)O	none (no result: Vc quorum ag, GDH-TPI counter-1)
NC(=O)Cc1ccc(OCc2nn[nH]n2)cc1	none
COc1cc(-c2nc(-c3ccc4c(c3)-c3ccccc3S4(=O)=O)c(-c3ccccc3)[nH]2)cc(OC)c1OC	none (no result: Mtb BioA inh)
O=C1c2ccccc2C(=O)N1OS(=O)(=O)c1ccc(F)cc1	none
COc1ccc2c(COC(=O)CNC(=O)C34CC5CC(CC(C5)C3)C4)cc(=O)oc2c1	Mtb FBA inh 85 | Mtb FBA inh conf active | GDH-TPI counter-2 167
C[C@H](CO)N1C[C@H](C)[C@@H](CN(C)S(=O)(=O)CC(F)(F)F)OCc2ccccc2-c2ccccc2C1=O	none (no result: Mtb FBA inh, Vc quorum ag, GDH-TPI counter-1)
O=C(CNC(=O)c1cccc(OC(F)F)c1)OCC(=O)c1ccccc1	none
CC(C)C(=O)Nc1cccc(-c2cn3ccccc3n2)c1	none (no result: Mtb BioA inh)
COc1ccc(/C=C(/C#N)C(=O)Nc2ccccc2C)cc1C(=O)O	none
Cc1cc2c([nH]c3ccccc32)c(C)n1	Mtb FBA inh 95.5 | Mtb FBA inh conf inactive | GDH-TPI counter-2 inactive
Cn1c(SCC(N)=O)nnc1-c1ccc(S(=O)(=O)N2CCCC2)cc1	none
CCCC(=O)Nc1ccc2oc(-c3ccncc3)nc2c1	none
CCCc1cc(=O)oc2cc(C)cc(OC(C)C(=O)NCc3ccccn3)c12 (stereo unspecified)	Mtb FBA inh 65 | Mtb FBA inh conf active | GDH-TPI counter-2 active
C[C@H]1CN([C@@H](C)CO)C(=O)c2cc(C#Cc3ccc(F)cc3)cnc2O[C@@H]1CN(C)Cc1ccccn1	none (no result: Mtb FBA inh, Vc quorum ag, GDH-TPI counter-1)
COCCNC(=O)c1cc2c(-c3ccccc3F)nn(C)c2s1	Mtb FBA inh 35 | Mtb FBA inh conf 117 | GDH-TPI counter-2 88
O=C(COc1ccc2c3c(c(=O)oc2c1)CCC3)N[C@@H](Cc1ccccc1)C(=O)O	Mtb FBA inh 27 | Mtb FBA inh conf inactive | GDH-TPI counter-2 inactive
C[C@@H]1CN([C@H](C)CO)C(=O)c2cc(NC(=O)Nc3ccc(F)cc3)ccc2O[C@H]1CN(C)Cc1ccc(C(F)(F)F)cc1	none (no result: Mtb FBA inh, Vc quorum ag, GDH-TPI counter-1)
COc1ccc(-c2nc(CCl)cs2)cc1OC	Mtb FBA inh 72 | Mtb FBA inh conf 91 | GDH-TPI counter-2 81
CCCC(=O)Nc1ccc2c(c1)C(=O)N(C)C[C@H](OC)[C@@H](C)CN(C(=O)c1ccccn1)[C@H](C)CO2	none (no result: Mtb FBA inh, Vc quorum ag, GDH-TPI counter-1)
COc1ccc(NC(=O)N(C)C[C@H]2Oc3ccc(NS(=O)(=O)c4ccc(F)cc4)cc3C(=O)N([C@H](C)CO)C[C@H]2C)cc1	none (no result: Mtb FBA inh, Vc quorum ag, GDH-TPI counter-1)
C[C@@H]1CN([C@H](C)CO)C(=O)Cc2cc(NC(=O)Nc3ccc4c(c3)OCO4)ccc2O[C@H]1CN(C)CC1CCCCC1	none (no result: Mtb FBA inh, Vc quorum ag, GDH-TPI counter-1)
C[C@@H]1CCCCO[C@H](CN(C)S(=O)(=O)c2cn(C)cn2)[C@H](C)CN([C@@H](C)CO)C(=O)c2cc(NS(=O)(=O)c3cccs3)ccc2O1	none (no result: Mtb FBA inh, Vc quorum ag, GDH-TPI counter-1)
O=C(CNC(=O)C1CCCCC1)OCc1cc(=O)oc2ccc3ccccc3c12	Mtb FBA inh 43 | Mtb FBA inh conf inactive | GDH-TPI counter-2 inactive
CCOC(=O)C1CCN(C(=O)COc2ccc3c(C)cc(=O)oc3c2)CC1	Mtb FBA inh 35 (no result: Mtb BioA inh) | Mtb FBA inh conf 148 | GDH-TPI counter-2 136
Nc1ccc2nc(-c3cccc(-c4nc5ccc(N)cc5[nH]4)n3)[nH]c2c1	none
CCOc1ccccc1/C=C/c1cc(C(=O)O)c2ccccc2n1	Mtb FBA inh 28.9 (no result: Mtb BioA inh) | Mtb FBA inh conf 91.3 | GDH-TPI counter-2 70.9
CCOC(=O)C1CC(c2ccccc2)=NN1c1ccccc1 (stereo unspecified)	Mtb FBA inh 72 (no result: Mtb BioA inh) | Mtb FBA inh conf 35 | GDH-TPI counter-2 28
Cc1c(C)c2ccc(OC(C)C(=O)N3CC[C@@]4(O)CCCC[C@H]4C3)cc2oc1=O (stereo partly specified)	Mtb FBA inh 96 | Mtb FBA inh conf active | GDH-TPI counter-2 active
O=C(C1CC1)N1C[C@@H]2[C@H](c3ccccc31)[C@H](CO)N2C(=O)c1cccc(F)c1	none (no result: Mtb FBA inh, Vc quorum ag, GDH-TPI counter-1)
CN(C)c1ccc(-c2ccnc3c2CC(C)(C(=O)NCc2ccncc2)O3)cc1 (stereo unspecified)	Mtb FBA inh 59.6, GDH-TPI counter-1 33.6 | Mtb FBA inh conf 177.9 | GDH-TPI counter-2 145.3
C/C(=N\Nc1nc2ccccc2s1)c1ccc(Br)s1	none (no result: Mtb BioA inh)
CN(C(=O)COC(=O)c1ccc(Cl)cc1N)C1CCCCC1	Mtb FBA inh 39 (no result: Mtb BioA inh) | Mtb FBA inh conf 40 | GDH-TPI counter-2 32
COc1ccc(S(=O)(=O)N(C)C[C@H]2Oc3c(NC(=O)NC(C)C)cccc3C(=O)N([C@@H](C)CO)C[C@H]2C)cc1	none (no result: Mtb FBA inh, Vc quorum ag, GDH-TPI counter-1)
Cc1cc(C)nc(SCc2nc3ncccn3c2Br)n1	Mtb FBA inh 66.3 | Mtb FBA inh conf 31.0 | GDH-TPI counter-2 inactive | GDH-TPI DR 2.71
Nc1nc2nccc(-c3cccnc3)n2n1	Mtb FBA inh 64 | Mtb FBA inh conf inactive | GDH-TPI counter-2 inactive

Screening data (PubChem BioAssay)
